Measured values from the supplement of paper PMC4466140.

B1: unnamed (peptide)
chain: TTAPALPSLPPPPLL

biological target: AgAbp1; assay: SPOT peptide array binding signal intensity (averaged, normalized) (arbitrary units (background-subtracted, floor 0; scale differs between SH3 domains)); higher = stronger binding of the SH3 domain to the peptide
Summary of the method: (§1)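 GST-fused SH3 domains, from four yeast species, were produced in E. coli BL21(DE3) and captured on glutathione Sepharose. Membranes of cellulose carrying synthetic 15-mer peptides, in which cysteines had been replaced by serines, were exposed to each domain at 10 μg/ml overnight at 4°C in TBS-based blocking buffer. After anti-GST antibody, an HRP anti-mouse secondary and luminol, spots were imaged and quantified using Genespotter. Binding signal is normalized and background-subtracted spot intensity, averaged over replicates, in arbitrary units that differ between domains.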

Row | Binder | SPOT peptide array binding signal intensity
1 | B1 | 0.5

biological target: AgBbc1; assay: as above
Summary of the method: as §1

Row | Binder | SPOT peptide array binding signal intensity
2 | B1 | ≤ 0

biological target: AgBem1-D1; assay: as above
Summary of the method: as §1

Row | Binder | SPOT peptide array binding signal intensity
3 | B1 | ≤ 0

biological target: AgBzz1-D1; assay: as above
Summary of the method: as §1

Row | Binder | SPOT peptide array binding signal intensity
4 | B1 | 22

biological target: AgBzz1-D2; assay: as above
Summary of the method: as §1

Row | Binder | SPOT peptide array binding signal intensity
5 | B1 | 25

biological target: AgCyk3; assay: as above
Summary of the method: as §1

Row | Binder | SPOT peptide array binding signal intensity
6 | B1 | ≤ 0

biological target: AgFus1; assay: as above
Summary of the method: as §1

Row | Binder | SPOT peptide array binding signal intensity
7 | B1 | ≤ 0

biological target: AgHof1; assay: as above
Summary of the method: as §1

Row | Binder | SPOT peptide array binding signal intensity
8 | B1 | 1690

biological target: AgHse1; assay: as above
Summary of the method: as §1

Row | Binder | SPOT peptide array binding signal intensity
9 | B1 | ≤ 0

biological target: AgLsb1; assay: as above
Summary of the method: as §1

Row | Binder | SPOT peptide array binding signal intensity
10 | B1 | ≤ 0

biological target: AgLsb4; assay: as above
Summary of the method: as §1

Row | Binder | SPOT peptide array binding signal intensity
11 | B1 | ≤ 0

biological target: AgMyo5; assay: as above
Summary of the method: as §1

Row | Binder | SPOT peptide array binding signal intensity
12 | B1 | 3050

biological target: AgNbp2; assay: as above
Summary of the method: as §1

Row | Binder | SPOT peptide array binding signal intensity
13 | B1 | ≤ 0

biological target: AgRvs167; assay: as above
Summary of the method: as §1

Row | Binder | SPOT peptide array binding signal intensity
14 | B1 | 0.667

biological target: AgSho1; assay: as above
Summary of the method: as §1

Row | Binder | SPOT peptide array binding signal intensity
15 | B1 | ≤ 0

biological target: AgSla1-D1-D2; assay: as above
Summary of the method: as §1

Row | Binder | SPOT peptide array binding signal intensity
16 | B1 | ≤ 0

biological target: AgSla1-D3; assay: as above
Summary of the method: as §1

Row | Binder | SPOT peptide array binding signal intensity
17 | B1 | 3

biological target: CaAbp1-D1; assay: as above
Summary of the method: as §1

Row | Binder | SPOT peptide array binding signal intensity
18 | B1 | 5

biological target: CaAbp1-D2; assay: as above
Summary of the method: as §1

Row | Binder | SPOT peptide array binding signal intensity
19 | B1 | 21

biological target: CaBbc1; assay: as above
Summary of the method: as §1

Row | Binder | SPOT peptide array binding signal intensity
20 | B1 | 3

biological target: CaBem1-D1; assay: as above
Summary of the method: as §1

Row | Binder | SPOT peptide array binding signal intensity
21 | B1 | ≤ 0

biological target: CaBzz1-D1; assay: as above
Summary of the method: as §1

Row | Binder | SPOT peptide array binding signal intensity
22 | B1 | 3.5

biological target: CaBzz1-D2; assay: as above
Summary of the method: as §1

Row | Binder | SPOT peptide array binding signal intensity
23 | B1 | ≤ 0

biological target: CaCyk3; assay: as above
Summary of the method: as §1

Row | Binder | SPOT peptide array binding signal intensity
24 | B1 | ≤ 0

biological target: CaFus1; assay: as above
Summary of the method: as §1

Row | Binder | SPOT peptide array binding signal intensity
25 | B1 | ≤ 0

biological target: CaHof1; assay: as above
Summary of the method: as §1

Row | Binder | SPOT peptide array binding signal intensity
26 | B1 | 873

biological target: CaHse1; assay: as above
Summary of the method: as §1

Row | Binder | SPOT peptide array binding signal intensity
27 | B1 | 5.75

biological target: CaLsb1; assay: as above
Summary of the method: as §1

Row | Binder | SPOT peptide array binding signal intensity
28 | B1 | 0.5

biological target: CaLsb4; assay: as above
Summary of the method: as §1

Row | Binder | SPOT peptide array binding signal intensity
29 | B1 | ≤ 0

biological target: CaMyo5; assay: as above
Summary of the method: as §1

Row | Binder | SPOT peptide array binding signal intensity
30 | B1 | 1950

biological target: CaNbp2; assay: as above
Summary of the method: as §1

Row | Binder | SPOT peptide array binding signal intensity
31 | B1 | ≤ 0

biological target: CaRvs167; assay: as above
Summary of the method: as §1

Row | Binder | SPOT peptide array binding signal intensity
32 | B1 | 1

biological target: CaRvs167-3; assay: as above
Summary of the method: as §1

Row | Binder | SPOT peptide array binding signal intensity
33 | B1 | 1

biological target: CaSho1; assay: as above
Summary of the method: as §1

Row | Binder | SPOT peptide array binding signal intensity
34 | B1 | ≤ 0

biological target: CaSla1-D1-D2; assay: as above
Summary of the method: as §1

Row | Binder | SPOT peptide array binding signal intensity
35 | B1 | ≤ 0

biological target: CaSla1-D3; assay: as above
Summary of the method: as §1

Row | Binder | SPOT peptide array binding signal intensity
36 | B1 | 0.25

biological target: ScAbp1; assay: as above
Summary of the method: as §1

Row | Binder | SPOT peptide array binding signal intensity
37 | B1 | 1

biological target: ScBbc1; assay: as above
Summary of the method: as §1

Row | Binder | SPOT peptide array binding signal intensity
38 | B1 | 1

biological target: ScBem1-D1; assay: as above
Summary of the method: as §1

Row | Binder | SPOT peptide array binding signal intensity
39 | B1 | 2

biological target: ScBzz1-D1; assay: as above
Summary of the method: as §1

Row | Binder | SPOT peptide array binding signal intensity
40 | B1 | 190

biological target: ScBzz1-D2; assay: as above
Summary of the method: as §1

Row | Binder | SPOT peptide array binding signal intensity
41 | B1 | ≤ 0

biological target: ScCyk3; assay: as above
Summary of the method: as §1

Row | Binder | SPOT peptide array binding signal intensity
42 | B1 | ≤ 0

biological target: ScFus1; assay: as above
Summary of the method: as §1

Row | Binder | SPOT peptide array binding signal intensity
43 | B1 | ≤ 0

biological target: ScHof1; assay: as above
Summary of the method: as §1

Row | Binder | SPOT peptide array binding signal intensity
44 | B1 | 2250

biological target: ScHse1; assay: as above
Summary of the method: as §1

Row | Binder | SPOT peptide array binding signal intensity
45 | B1 | ≤ 0

biological target: ScLsb1; assay: as above
Summary of the method: as §1

Row | Binder | SPOT peptide array binding signal intensity
46 | B1 | ≤ 0

biological target: ScLsb2; assay: as above
Summary of the method: as §1

Row | Binder | SPOT peptide array binding signal intensity
47 | B1 | ≤ 0

biological target: ScLsb3; assay: as above
Summary of the method: as §1

Row | Binder | SPOT peptide array binding signal intensity
48 | B1 | ≤ 0

biological target: ScLsb4; assay: as above
Summary of the method: as §1

Row | Binder | SPOT peptide array binding signal intensity
49 | B1 | ≤ 0

biological target: ScMyo3; assay: as above
Summary of the method: as §1

Row | Binder | SPOT peptide array binding signal intensity
50 | B1 | 2800

biological target: ScMyo5; assay: as above
Summary of the method: as §1

Row | Binder | SPOT peptide array binding signal intensity
51 | B1 | 2300

biological target: ScNbp2; assay: as above
Summary of the method: as §1

Row | Binder | SPOT peptide array binding signal intensity
52 | B1 | ≤ 0

biological target: ScPex13; assay: as above
Summary of the method: as §1

Row | Binder | SPOT peptide array binding signal intensity
53 | B1 | 214

biological target: ScRvs167; assay: as above
Summary of the method: as §1

Row | Binder | SPOT peptide array binding signal intensity
54 | B1 | ≤ 0

biological target: ScSho1; assay: as above
Summary of the method: as §1

Row | Binder | SPOT peptide array binding signal intensity
55 | B1 | 42

biological target: ScSla1-D1-D2; assay: as above
Summary of the method: as §1

Row | Binder | SPOT peptide array binding signal intensity
56 | B1 | ≤ 0

biological target: ScSla1-D3; assay: as above
Summary of the method: as §1

Row | Binder | SPOT peptide array binding signal intensity
57 | B1 | 1.5

biological target: SpAbp1-D1; assay: as above
Summary of the method: as §1

Row | Binder | SPOT peptide array binding signal intensity
58 | B1 | ≤ 0

biological target: SpBbc1; assay: as above
Summary of the method: as §1

Row | Binder | SPOT peptide array binding signal intensity
59 | B1 | 7.5

biological target: SpBzz1-D1; assay: as above
Summary of the method: as §1

Row | Binder | SPOT peptide array binding signal intensity
60 | B1 | 124

biological target: SpBzz1-D2; assay: as above
Summary of the method: as §1

Row | Binder | SPOT peptide array binding signal intensity
61 | B1 | ≤ 0

biological target: SpCyk3; assay: as above
Summary of the method: as §1

Row | Binder | SPOT peptide array binding signal intensity
62 | B1 | 1

biological target: SpHof1; assay: as above
Summary of the method: as §1

Row | Binder | SPOT peptide array binding signal intensity
63 | B1 | ≤ 0

biological target: SpHof1-2; assay: as above
Summary of the method: as §1

Row | Binder | SPOT peptide array binding signal intensity
64 | B1 | 39.8

biological target: SpHof1-3; assay: as above
Summary of the method: as §1

Row | Binder | SPOT peptide array binding signal intensity
65 | B1 | ≤ 0

biological target: SpHse1; assay: as above
Summary of the method: as §1

Row | Binder | SPOT peptide array binding signal intensity
66 | B1 | ≤ 0

biological target: SpLsb1; assay: as above
Summary of the method: as §1

Row | Binder | SPOT peptide array binding signal intensity
67 | B1 | ≤ 0

biological target: SpLsb4; assay: as above
Summary of the method: as §1

Row | Binder | SPOT peptide array binding signal intensity
68 | B1 | ≤ 0

biological target: SpMyo1; assay: as above
Summary of the method: as §1

Row | Binder | SPOT peptide array binding signal intensity
69 | B1 | 1940

biological target: SpNbp2; assay: as above
Summary of the method: as §1

Row | Binder | SPOT peptide array binding signal intensity
70 | B1 | ≤ 0

biological target: SpPex13; assay: as above
Summary of the method: as §1

Row | Binder | SPOT peptide array binding signal intensity
71 | B1 | 11

biological target: SpRvs167; assay: as above
Summary of the method: as §1

Row | Binder | SPOT peptide array binding signal intensity
72 | B1 | ≤ 0

biological target: SpSla1-D1-D2; assay: as above
Summary of the method: as §1

Row | Binder | SPOT peptide array binding signal intensity
73 | B1 | 4

biological target: SpSla1-D3; assay: as above
Summary of the method: as §1

Row | Binder | SPOT peptide array binding signal intensity
74 | B1 | 2
